For 19 compounds, Potency and activity, negative = cell killing results are on record in PubChem BioAssay (NCATS).

Assay [1] deals with CASKI. As to the kind of experiment: Primary qHTS to identify gynecologic anti-cancer compounds using libraries of approved drugs and bioactive compounds (AID 1345084). Note: nearly all actives have a fitted effect of over 55% in size. Particulars: Gynecologic cancer cell panel viability, ATPlite luminescence, 48 h; series mostly up to 57.5 µM. In a few lines: (§1)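 Cells, 1,000 per well, were allowed to settle for 16 h at 37 C before compound addition. Five concentrations were tested for 48 h, and viability was read by ATPlite luminescence after 15 min at room temperature.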

The test system of assay [2] is Es-2. The description is as above. The following applies: Gynecologic cancer cell panel viability, ATPlite luminescence, 48 h; series mostly up to 57.5 µM. In a few lines:
as §1
Background: Cellular ATP, detected with luciferase, serves as a proxy for viable cell number.

For assay [3], the system named is HeLa. Described as above. Particulars: Gynecologic cancer cell panel viability, ATPlite luminescence, 48 h; series mostly up to 57.5 µM. In a few lines:
as §1

Assay [4] concerns Hek293T. The description is as above. Particulars: Gynecologic cancer cell panel viability, ATPlite luminescence, 48 h, control line for the selectivity index; series mostly up to 57.5 µM. In a few lines:
as §1

Assay [5] has as its system JEG-3. The description is as above. Particulars: Gynecologic cancer cell panel viability, ATPlite luminescence, 48 h; series mostly up to 57.5 µM. The gist of the method:
as §1

Assay [6] has as its system OV90. The description is as above. The following applies: Gynecologic cancer cell panel viability, ATPlite luminescence, 48 h; series mostly up to 57.5 µM. The gist of the method:
as §1

For assay [7], the system named is PA-1. Described as above. Particulars: Gynecologic cancer cell panel viability, ATPlite luminescence, 48 h; series mostly up to 57.5 µM. The gist of the method:
as §1

Assay [8] deals with SKOV3. Described as above. Particulars: Gynecologic cancer cell panel viability, ATPlite luminescence, 48 h; series mostly up to 57.5 µM. The gist of the method: as §1
The subject of assay [9] is Tov-21-G. The assay is described as above. The following applies: Gynecologic cancer cell panel viability, ATPlite luminescence, 48 h; series mostly up to 57.5 µM. The gist of the method: as §1
The subject of assay [10] is Tov112D. The description is as above. Particulars: Gynecologic cancer cell panel viability, ATPlite luminescence, 48 h; series mostly up to 57.5 µM. The gist of the method:
as §1

Assay [11] has as its system CAOV3. The assay is described as above. The following applies: Gynecologic cancer cell panel viability, ATPlite luminescence, 48 h; series mostly up to 57.5 µM. In a few lines: as §1
Assay [12] can be described thus: Drug repurposing screens with cells derived from glioblastoma tumor samples (AID 1345199). Note: nearly all actives have a fitted effect of over 40% in size. Particulars: GBM patient neurospheres viability, ATP luminescence, 48 h. In a few lines:
(§2)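 Primary testing used CD133+ neurospheres from four GBM patients, seven concentrations, 48 h exposure and ATP-based viability; confirmation added three slower-growing patient lines.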

The subject of assay [13] is astro. The description is as above. The following applies: viability, ATP luminescence, 48 h; series mostly up to 45.9 µM. The gist of the method: as §2

SMILES strings stand for the structures. Records with an inconclusive call do not appear. A number with no mark means an inactive call. Active and inactive are the calls of the source. Calls come from the whole dose curve; as a rule, active = well fitted curve in the direction sought with a large enough effect; inconclusive = small, poorly fitted or top-dose-only effect, or another doubt; inactive = no such curve, though single readings can be large; an effect the other way counts as inactive or inconclusive.
% is set by controls: 0 for no effect and ±100 for the full control effect; potency is the fitted concentration of half-maximal effect.

As to `C[C@@H]1CC[C@]2(C(=O)O)CC[C@]3(C)C(=CCC4[C@]5(C)C(CC[C@]43C)C(C)(C)[C@@H](O)[C@H](O)[C@@H]5O)C2[C@]1(C)O` (some centres undefined), the Potency result in [1], in [2], in [3], in assay [4], in [5] and in assay [6] was “inactive” throughout. Besides, the Potency entry in assay [7], in assay [8], in assay [9] and in assay [10] was “inactive” in each case.

`COC1CC(=O)C23C(=O)NC(CC(C)C)C2C(C)C(C)=CC3/C=C(\C)CCC1O` (centres undefined): the Potency result in assay [11], in assay [1], in [2], in [3], in [5] and in assay [6] was “inactive” throughout. Moreover, the Potency entry in assay [7], in assay [8], in assay [9] and in assay [10] was “inactive” in each case.

Take `CC(CO[C@@H]1O[C@H](COC(=O)/C=C/c2ccc(O)c(O)c2)[C@@H](O)[C@H](O)[C@H]1O)C1(O)COC(=O)C1` (some centres undefined): the Potency result in assay [11], in assay [1], in assay [2], in assay [3], in assay [4] and in [6] was “inactive” each time. Further, the Potency entry in [7], in assay [8], in [9] and in [10] was “inactive” throughout.

As for `CC(C)(O)/C=C1/C(=O)C(C)(C)C(=O)C(C)(C)C1(O)O[C@@H]1O[C@H](COC(=O)c2cc(O)c(O)c(O)c2)[C@@H](O)[C@H](O)[C@H]1O` (some centres undefined), the Potency entry in [1], in [2], in assay [3], in [4], in assay [5] and in [6] was “inactive” in each case. Also, the Potency entry in [7], in assay [8], in assay [9] and in [10] was “inactive” in each case.

With `CC(C)Nc1cc(-c2c[nH]c(C(=O)N[C@H](CO)c3cccc(Cl)c3)c2)c(Cl)cn1`, the Potency result in [11], in [1], in assay [3], in [4], in assay [5] and in assay [8] was “inactive” throughout. Further, the Potency entry in assay [10] was “inactive”.

Take `CC(=O)c1c(C)cc(O)cc1O[C@@H]1O[C@H](CO)[C@@H](O)[C@H](O)[C@H]1O`: the Potency result in assay [1], in assay [2], in [3], in assay [4], in assay [5] and in [6] was “inactive” in each case. For the same compound, the Potency entry in [7], in assay [8], in assay [9] and in assay [10] was “inactive” each time.

Turning to `OC[C@H]1O[C@@H](n2cnc3c(NCc4ccc(O)cc4)ncnc32)[C@H](O)[C@@H]1O`, the Potency result in assay [11], in assay [2], in [4], in [6], in assay [7] and in [8] was “inactive” each time.

`O=C1NC(=Nc2ccccc2F)S/C1=C\c1ccc(C(=O)O)cc1`: the Potency result in assay [11], in assay [2], in assay [3], in assay [4], in [5] and in [6] was “inactive” throughout. Further, the Potency result in [7], in assay [9] and in [10] was “inactive” each time.

In the case of `C=C1CC[C@H]2[C@@](C)(CCC(O)[C@@]2(C)CO)[C@@H]1C/C=C(/C(=O)O)C(O)CO` (some centres undefined), the Potency entry in [11], in assay [2], in [3], in assay [4], in assay [5] and in assay [6] was “inactive” each time. Also, the Potency result in assay [7], in assay [8], in assay [9] and in assay [10] was “inactive” throughout.

For the compound `Cc1ccc(C(=O)Nc2ccc(Oc3cc4cnn(C)c4cc3-c3cn[nH]c3)c(F)c2)c(=O)n1-c1ccc(F)cc1`, the Potency in [11] is 8.91 µM (active). Further, the Potency entry in assay [2] was “inactive”.

For `OC[C@H]1O[C@@H](Oc2cc(O)cc(/C=C/c3ccc(O)cc3)c2)[C@H](O)[C@@H](O)[C@@H]1O`, the Potency result in assay [11], in assay [1] and in assay [6] was “inactive” each time.

Regarding `Cc1cn2c(N)c(Cl)cc(C(=O)NCC3CCN(CC(C)C)CC3)c2n1`, the Potency entry in assay [11], in assay [1], in assay [2], in assay [3], in [4] and in [5] was “inactive” each time. Further, the Potency result in [7], in [8], in assay [9] and in [10] was “inactive” in each case.

In the case of `CCOC(=O)c1ccnc(CNCC(=O)N(CC)CCN(C)C)c1`, the Potency result in assay [1], in assay [2], in [3], in [4], in assay [5] and in [6] was “inactive” in each case. For the same compound, the Potency entry in [7], in [8], in [9] and in assay [10] was “inactive” in each case.

In the case of `CN1CCC(c2c[nH]c3ccc(NC(=O)c4ccc(F)cc4)cc23)CC1`, the Potency entry in [1], in [2], in assay [3], in assay [4], in assay [5] and in assay [6] was “inactive” throughout. Further, the Potency entry in assay [7], in assay [8], in assay [9] and in assay [10] was “inactive” each time.

As to `COC(=O)c1ccc(O[C@@H]2O[C@H](CO)[C@@H](O)[C@H](O)[C@H]2O)c(OC)c1`, the Potency result in assay [1], in assay [2], in assay [3], in [4], in assay [5] and in assay [6] was “inactive” each time. The Potency entry in assay [7], in [8], in assay [9] and in assay [10] was “inactive” throughout.

As to `C#C[C@]1(O)CC[C@H]2[C@@H]3CCC4=C/C(=N/O)CC[C@@H]4[C@H]3CC[C@@]21CC`, the Potency entry in assay [11], in assay [2], in assay [4], in assay [5], in assay [6] and in [8] was “inactive” throughout. The Potency result in assay [10] is “inactive”. Besides, the Potency in assay [3] was 14.1 µM (active); in [12] (tumour line A), 12.6 µM (active); in assay [13], 20 µM (active). The activity, negative = cell killing in assay [12] (at 45.9 µM (top of the series), tumour line B) was -7.76%; in assay [12] (at 46.1 µM (top of the series), tumour line C), -27.9%.

For `C=Cc1cc(O)cc2nc(-c3ccc(O)c(F)c3)oc12`, the Potency entry in assay [11], in [1], in assay [2], in assay [3], in [4] and in assay [5] was “inactive” in each case. Further, the Potency result in [7], in [8], in assay [9] and in assay [10] was “inactive” each time.

Consider `Cc1nnc(C(C)C)n1C1CC2CCC(C1)N2CCC(NC(=O)C1CCC(F)(F)CC1)c1ccccc1` (centres undefined), for which the Potency result in assay [11], in [1], in [2], in assay [3], in assay [5] and in assay [6] was “inactive” in each case. Also, the Potency entry in assay [7], in assay [8], in [9] and in assay [10] was “inactive” each time.

For the compound `c1ccc(Nc2nc3c(s2)CCCc2[nH]ncc2-3)nc1`, the Potency entry in [11], in assay [1], in [2], in assay [4], in assay [5] and in [6] was “inactive” in each case. For the same compound, the Potency entry in assay [7], in assay [8], in assay [9] and in assay [10] was “inactive” each time.
